# D1 antagonist: Antagonist of Human D 1 Dopamine Receptor: qHTS; D(1A) dopamine receptor (Homo sapiens), P21728; actives 3.2% (n = 360,000); HEK293 TREx D1 cells, calcium flux, dopamine EC80; hits give low values; AID 504652, 2011; activity change, negative = inhibition, % at 10 µM; in the data active = activity change below about -30%; note: % is set by controls: 0 for no effect and ±100 for the full control effect
# Target sequence (P21728 whole entry, looked up): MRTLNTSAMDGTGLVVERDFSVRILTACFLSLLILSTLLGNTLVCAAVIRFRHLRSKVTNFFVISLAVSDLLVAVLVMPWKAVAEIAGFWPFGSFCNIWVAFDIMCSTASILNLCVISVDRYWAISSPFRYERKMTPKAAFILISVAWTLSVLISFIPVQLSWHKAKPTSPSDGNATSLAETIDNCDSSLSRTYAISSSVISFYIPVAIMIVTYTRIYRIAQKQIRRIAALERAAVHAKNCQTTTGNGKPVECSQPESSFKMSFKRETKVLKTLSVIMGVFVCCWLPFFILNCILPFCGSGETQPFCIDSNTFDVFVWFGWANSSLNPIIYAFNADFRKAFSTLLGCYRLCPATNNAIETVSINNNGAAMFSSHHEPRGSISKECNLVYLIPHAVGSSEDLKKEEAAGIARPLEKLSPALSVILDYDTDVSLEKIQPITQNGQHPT
#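 Tetracycline-induced HEK293 T-REx cells with force-coupled D1 receptor were loaded with a no-wash calcium dye. Compound was added after a 10 s baseline and read kinetically for 180 s; EC80 dopamine was then added and calcium flux followed another 180 s.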
# D1 ag: Allosteric Agonists of the Human D1 Dopamine Receptor: qHTS; HEK293 T-REx D1 cells, calcium flux, agonist mode; D(1A) dopamine receptor (Homo sapiens), P21728; AID 504660, 2011; actives 1% (n = 360,000); activation, % at 2 µM; in the data active = activation above about 30%; note: 0% is about no effect
#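 Tetracycline-induced HEK293 TREx D1 cells, force-coupled to calcium signalling, were dye-loaded with a no-wash calcium kit. Compound was pin-added after a 10 s baseline. Fluorescence was read kinetically at 1 cycle/s for 180 s, with calcium rises flagged as agonism.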
# DRD3 agonist: qHTS of D3 Dopamine Receptor Agonist: qHTS | max activation, % | actives 0.58% (n = 410,000) | D3R DiscoveRx beta-arrestin cells, luminescence, 90 min | D(3) dopamine receptor (Homo sapiens), P35462; in the data active = max activation above about 30%; note: 0% is about no effect
#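 Agonist-mode cell screen: cells plated at 1500/well and incubated overnight at 37 °C, then exposed to library compounds for 90 min at 37 °C. Detection reagent was added for 30–60 min at room temperature, and luminescence was read.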
# D3 antag: qHTS of D3 Dopamine Receptor Antagonist: qHTS; D3R cells, DiscoveRx beta-arrestin luminescence, antagonist mode; hits give low values; max response, negative = inhibition, %; actives 2.5% (n = 360,000); AID 652054, 2013; in the data active = max response below about -50%; inconclusive = no clear call, values can overlap the other calls; note: % is set by controls: 0 for no effect and ±100 for the full control effect
#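 Cells plated overnight at 1500 cells/well, then exposed to library compounds with dopamine controls for 90 minutes at 37 degrees C. DiscoveRx reagent added for 30–60 minutes at room temperature; luminescence read, quantitative HTS format.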
# D1 PAM: Potentiators of Human D1 Dopamine Receptor: qHTS | HEK293 TREx D1 cells, calcium flux, dopamine EC20 potentiation | potentiation, % at 10 µM | actives 0.036% (n = 360,000) | AID 504651, 2011; in the data active = potentiation above about 30%; note: 0% is about no effect
# Starred values were filed as active, the others as inactive; u = inconclusive; x = no result given; ! = a repeat was not active. Rows were chosen to be rich in hits. Some 6% of all compounds tested hit in one or more screens of this group.
SMILES,D1 antagonist,D1 ag,DRD3 agonist,D3 antag,D1 PAM
CC(C)(C)c1ccc(-c2noc(CCC(=O)Nc3cccc(Cl)c3)n2)cc1,-3,8,7,x,1
CN(C(=O)CSc1nc2ccc(NC(=O)c3cccs3)cc2s1)c1ccccc1,-6,0,4,x,-2
CCCCC(=O)Nc1ccc(C(=O)Nc2ccc(OC)cc2[N+](=O)[O-])cc1,-18,41*,12,1,-2
COc1ccc(-n2ccnc2SCC(=O)Nc2nnc(C)s2)cc1,12,3,7,x,-7
CCN(CC)S(=O)(=O)c1ccc(S(=O)(=O)Nc2ccc(C(=O)N3CCCC3)cc2)cc1,3,7,-13,-56*,0
CCCOc1ccccc1N/C(=N/c1nc(C)cc(C)n1)NC(=O)COc1ccc(OC)cc1,4,2,4,-8,-8
CCOc1cc(CNCCN2CCOCC2)ccc1OCc1ccccc1Cl,-22,37*,-5,-10,-5
CC(C)C(=O)Nc1sc2c(c1C(N)=O)CCN(Cc1ccccc1)C2,2,8,-5,14,-8
CCOC(=O)c1c(S(=O)(=O)N2CCCC(C(=O)N3CCN(c4cccc(C)c4C)CC3)C2)c(C)n(C)c1C (centres undefined),14,4,-8,x,-1
O=C1CC(N2CCN(c3ccc(O)cc3)CC2)C(=O)N1Cc1cccs1 (centres undefined),4,0,4,-5,4
Cn1nnnc1SCC1=C(C(=O)O)N2C(=O)[C@@H](NC(=O)[C@H](OC=O)c3ccccc3)[C@H]2SC1,x,x,4,x,x
CN(C)c1ccc(CNC(=O)c2cc3cc(S(=O)(=O)N4CCCCC4)ccc3n2C)cc1,-13,4,-9,x,0
c1ccc(-c2cn(-c3ccccc3)c3[n+]2CCS3)cc1,23,6,-20,-10,-2
O=[N+]([O-])c1nn(-c2ccc(Cl)cc2)n(O)c1=NCc1ccncc1,-42*,5,5,7,-5
CCOCc1c(C(=O)N2CCN(CC(=O)Nc3ccc(F)cc3)CC2)oc2ccccc12,-34*,-1,-1,9,-7
CCc1c(C)sc2c1CCN(C(=O)Nc1cc(OC)c(OC)c(OC)c1)C2c1ccccc1 (centres undefined),-40*,2,1,x,7
COc1ccc(N2CCN(C(c3ccc(F)cc3)c3sc4nc(-c5ccco5)nn4c3O)CC2)cc1 (centres undefined),x,0,3,x,1
CN(C)c1ccc(/C=C/C(=O)c2ccccc2O)cc1,-25,35*,-10,-26,-1
COc1ccc(CN2CCC(CO)(CCOc3ccccc3)CC2)cc1C,17,48*,-9,2,-2
CCOC(=O)C(C)(C)N(Cc1ccccc1C)S(=O)(=O)c1ccc(Cl)c([N+](=O)[O-])c1,0,5,-3,-50*,5
CCOc1cc(C(=O)Nc2cc(C)ccc2C)ccc1OCC(=O)N1CCCCC1,-90*,2,-12,-22,-11
Cn1c(=O)c(NC2CCCCC2)c2c3c(cccc31)C(=O)c1ccccc1-2,-68*,455*,-3,-3,-4
Cc1cc(C)c(OCCCNCc2ccccc2)c(Br)c1,0,37*,-16,-28,-1
CCCCS/C(=C(/C#N)C(N)=O)c1cc2c([nH]1)CCCC2,23,1,-7,-74*,6
CCc1ccccc1NC(=O)c1ccc2c(c1)N(Cc1cccc(Cl)c1)C(=O)c1ccccc1S2(=O)=O,5,3,-1,x,-1
SMILES,D1 antagonist,D1 ag,DRD3 agonist,D3 antag,D1 PAM
COCCn1ccc2c(OCC(=O)Nc3ccccc3F)cccc2c1=O,x,0,5,x,0
COc1ccc(OC)c(CNC(=O)CCCn2ccc3cc(S(=O)(=O)N4CCCC4)ccc32)c1,-33*!,4,1,2,-1
CSc1cccc(NC(=O)c2ccc3c(c2)c(C)c(C)n3Cc2ccc(F)cc2)c1,7,3,-11,x,-2
CSc1nc(N)nc(SCC(=O)Nc2cccc(F)c2)c1C#N,-44*,19,-5,8,-13
COc1ccc(NC(=O)c2ccc3c(c2)CCN3S(=O)(=O)c2ccccc2)cc1,-51*!,4,1,7,-7
O=S1(=O)c2ccccc2N(Cc2ccc(Cl)cc2)c2ccccc21,3,32*,-18,x,-4
Cc1cccc(N2CCN(C(=O)CSc3nc4ccccc4nc3N3CC(C)OC(C)C3)CC2)c1C (centres undefined),-8,6,76*,39,-4
CCc1ccccc1N(C)C(=O)Nc1cn(CC(C)C)c(=O)c2ccccc12,9,2,-1,x,-6
CC(=O)N1CCc2c(sc3c2c(=O)n(Cc2ccccc2)c(=O)n3Cc2ccccc2Cl)C1,10,2,1,x,2
COc1ccc(Cl)cc1NS(=O)(=O)c1c(C)nc2scc(C)n2c1=O,-14,3,-13,x,-2
Cc1ccc(Nc2c(-c3ccc(N4CCOCC4)cc3)nc3cccc(C)n23)cc1,6,0,2,x,0
Clc1ccc2c(c1)C(N1CCNCC1)Cc1ccccc1S2 (centres undefined),-86*,9,-26,-56*,-28
Cc1ccc(NC2=C(Cl)C(=O)c3ccccc3C2=O)cc1,-58*,10,-2,u,-8
CC1(C)CC(=O)c2cc(OCC(=O)NCCCN3CCN(c4ccccc4F)CC3)ccc2O1,-81*,-2,-2,-55*,-13
O=C(Nc1cccc(F)c1)c1ccc(-c2ccccc2)s1,23,6,-7,x,-3
COc1cc(Cl)c(C)cc1NC(=O)Cn1ncc2c3ccccc3n(Cc3ccccc3)c2c1=O,1,1,5,x,-2
C/C(=N\NC(=O)c1c[nH]c2ccccc12)c1ccc(C)o1,-66*,0,6,-8,-5
O=C(c1ccc([N+](=O)[O-])o1)N1CCN(c2nc3c(Cl)cccc3s2)CC1,-34*,3,-2,1,-9
COc1ccc(-c2cn3nc(N4CCC(C(=O)Nc5cc(Cl)ccc5C)CC4)sc3n2)cc1,21,-1,-21,x,-1
COc1ccc(N/C(N)=N/c2nc(C)cc(=O)[nH]2)cc1,-37*,4,-2,-3,-2
CCc1ccccc1NC(=O)c1nn(-c2ccc(C)cc2)c(=O)c2c1c1ccccc1n2C,-33*,2,-20,x,-3
Cc1cc(Cl)ccc1Oc1ncc(-c2ccc(Cl)cc2)cn1,-66*,7,-7,-17,7
COc1ccc(N(C(=O)/C=C\C(=O)Nc2ccc(C)cc2)C(C(=O)NCc2ccco2)c2ccc(C)cc2)cc1 (centres undefined),9,-1,4,x,0
